Source: PubChem (The Scripps Research Institute Molecular Screening Center)
Compounds with a hit are over-represented: about 3.5% of the library has one in this group of screens.
FBW7 activator: FBW7 E3 ligase activators, primary screen, biochemical, AlphaScreen, human; AlphaScreen FBW7–phospho-cyclin E peptide binding, activator screen; normalized activity (activation), % at 26.1 µM; hit rate 0.13% among 650,000; F-box/WD repeat-containing protein 7 (Homo sapiens), Q969H0; AID 1259310, 2017; in the data active = normalized activity above about 1.9%;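 also: purified mutant Fbw7 with reduced substrate affinity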
TEAD-YAP inh: TEAD-YAP interaction inhibition, primary screen, TEAD-YAP interaction inhibitor project, luminescence, HEK-TIYL cells | TEAD-Gal4/YAP UAS-luciferase luminescence | inhibition, % at 9.12 µM | hit rate 1.4% among 640,000 | AID 1259422, 2018; in the data active = inhibition above about 32%
GPR151 ag: activators of human GPR151, primary screen, cell-based, PathHunter beta-arrestin, luminescence; activation, % at 11.2 µM; PathHunter beta-arrestin GPR151 cells; hit rate 1% among 650,000; G-protein coupled receptor 151 (Homo sapiens), Q8TDV0; in the data active = activation above about 4.9%
Target sequence (Q8TDV0 whole entry, looked up): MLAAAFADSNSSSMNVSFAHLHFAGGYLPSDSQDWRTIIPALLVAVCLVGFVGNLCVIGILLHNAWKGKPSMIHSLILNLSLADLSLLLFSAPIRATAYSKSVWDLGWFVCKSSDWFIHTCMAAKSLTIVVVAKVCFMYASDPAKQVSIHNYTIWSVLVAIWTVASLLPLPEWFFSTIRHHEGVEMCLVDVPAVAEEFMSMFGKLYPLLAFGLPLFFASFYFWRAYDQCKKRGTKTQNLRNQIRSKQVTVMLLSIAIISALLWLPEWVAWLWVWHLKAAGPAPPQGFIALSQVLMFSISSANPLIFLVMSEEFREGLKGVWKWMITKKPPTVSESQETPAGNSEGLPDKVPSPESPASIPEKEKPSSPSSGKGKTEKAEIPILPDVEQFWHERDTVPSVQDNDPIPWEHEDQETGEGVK
MITF inh: MITF inhibitors, primary screen, biochemical, AlphaScreen, human; Microphthalmia-associated transcription factor (Homo sapiens), O75030; AlphaScreen MITF homodimerization, bead proximity signal; inhibition, % at 2.6 µM; hit rate 0.91% among 650,000; AID 1259374, 2018; in the data active = inhibition above about 50%
GPR151 confirm: GPR151 activators, triplicate retest, confirmation, cell-based, PathHunter beta-arrestin, luminescence; GPR151 PathHunter beta-arrestin cells, 90 min; % of EA-reagent control over plate median; activation, % at 11.2 µM; shares compounds with GPR151 ag; 6,700 tested, under 10 active;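 active = mean percent activation across replicates above the confirmation screen cutoff of 4.91%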
GPR119 ag: GPR119 activators in beta-arrestin cells, counter-screen for GPR151 activator project, cell-based, PathHunter beta-arrestin, luminescence, triplicate. hit rate 0.3% among 6,700. shares compounds with GPR151 ag. 90 min; 0 = compound-well median, 100 = enzyme-acceptor control. activation, % at 11.2 µM;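 active = mean percent activation in the counterscreen above 29.09%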;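 also: counterscreen on off-target GPR119 to flag nonselective hits from the GPR151 activator screen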
Large screens that a line does not name were inactive (follow-up assays come after a bar, where shown); ! = repeats disagree.

c1ccc(N2CCN(c3nnc(SCc4ccccn4)s3)CC2)cc1	GPR151 ag 5.4 | GPR151 confirm inactive | GPR119 ag inactive
CCC(C)NC(=O)CSc1ncccc1C(=O)O (centres undefined)	GPR151 ag 5.1 | GPR151 confirm inactive | GPR119 ag inactive
COc1ccc(Nc2nc(=S)[nH]c3cc(OC)c(OC)cc23)cc1OC	GPR151 ag 6.6 | GPR151 confirm inactive | GPR119 ag inactive
CCc1ccc(OCC(=O)N(Cc2nc(-c3ccc(OC)cc3)no2)C(C)C)cc1	none
CCCCC[C@@](C)(O)/C=C/[C@@H]1[C@@H](C/C=C\CCCC(=O)OC)[C@@H](O)C[C@H]1O	none (no result: FBW7 activator, TEAD-YAP inh)
CCc1nccn1S(=O)(=O)c1cc(Br)c(C)cc1OC	none
COc1ccc(NC(=O)c2ccc(Br)s2)cc1OC	GPR151 ag 8.8 | GPR151 confirm inactive | GPR119 ag inactive
CC(C)CCC1=NN(C(=O)C(=O)NCCc2ccccc2)C(O)(C(F)(F)F)C1 (centres undefined)	none
COc1ccc(/C=N/Nc2ccc(S(=O)(=O)O)cc2)cc1	none
O=C(c1nn2c(C(F)(F)F)cc(-c3cccs3)nc2c1Cl)N1CCCCC1	GPR151 ag 6.4 | GPR151 confirm inactive | GPR119 ag inactive
CCOC(=O)CNC(=O)N(Cc1ccccc1)Cc1ccccc1	GPR151 ag 5.3 | GPR151 confirm inactive | GPR119 ag inactive
CCc1ccc(OCC(=O)N/N=C/c2ccc(O)cc2)cc1	GPR151 ag 5.2 | GPR151 confirm inactive | GPR119 ag inactive
CCN(CC)S(=O)(=O)c1ccc(OC)c(NS(=O)(=O)c2ccccc2[N+](=O)[O-])c1	none
Cc1ccccc1OCc1nnc(SCC(=O)N2CCC(C)CC2)n1C	none
Oc1ccc(-c2nc3ccc(Br)cn3c2NCC2CCCO2)cc1 (centres undefined)	none
COc1cc(/C=C2\SC(=N)N(c3ccc(Br)cc3)C2=O)cc(Br)c1OCC(=O)O	none
O=C(Nc1nc(-c2ccccn2)cs1)c1ccccc1[N+](=O)[O-]	TEAD-YAP inh 54, GPR151 ag 5.4 | GPR151 confirm inactive | GPR119 ag inactive
Cc1ccc(-n2c(SCC(=O)N3CCCC3)nc3c(sc(=S)n3-c3ccccc3C)c2=O)cc1	none
Cc1cc(NC(=O)CN(C)CCOc2ccccc2)ccc1Br	none
COc1ccccc1CN1CCC(C)CC1	none
Cc1cc2c(=O)n(CC(=O)NC3CCCCC3)cnc2s1	none
O=C(O)c1cccnc1Nc1ccccc1F	none
CCOc1ccc(-c2ccc(C=C3C(=O)NC(=S)NC3=O)o2)c([N+](=O)[O-])c1	none
CCc1ccc(CNC(=O)C2CC(=O)N(Cc3ccc(OC)cc3)C2)cc1 (centres undefined)	none
COc1ccc(NC(=O)CSc2ncn[nH]2)cc1	none
COc1ccc(Cl)cc1C(=O)n1nc(C)cc1C	GPR151 ag 9.6 | GPR151 confirm inactive | GPR119 ag inactive
COc1ccc(-c2cc(C#N)nc(N3CCN(c4ccccc4)CC3)n2)cc1	GPR151 ag 5.2 | GPR151 confirm inactive | GPR119 ag inactive
O=C(Oc1ccccc1)c1ccc(NC(=O)c2cc(S(=O)(=O)N3CCOCC3)ccc2Cl)cc1	none
CC(=O)Nc1ccc(NC(=O)C(C)Sc2ccccc2)cc1 (centres undefined)	GPR151 ag 11 | GPR151 confirm inactive | GPR119 ag inactive
COc1ccc(N2CC(NC(=O)Nc3ccccc3C(N)=O)CC2=O)cc1OC (centres undefined)	GPR151 ag 5.4 | GPR151 confirm inactive | GPR119 ag inactive
CCOC(=O)c1cc(-c2ccccc2)oc1CN1CCOCC1	GPR151 ag 8.9 | GPR151 confirm inactive | GPR119 ag inactive
N#CCSc1nc2ccccc2c(=O)n1CCN1CCOCC1	none
CCOC(=O)C1(Cc2cccc(F)c2)CCN(Cc2cnn(C)c2)CC1	none
CC(=O)CC/C=C(\C)CCC=C(C)C	GPR151 ag 6.1 | GPR151 confirm inactive | GPR119 ag inactive
O=CNC(c1ccccc1)c1ccc(Cl)cc1Cl (centres undefined)	GPR151 ag 9.9 | GPR151 confirm inactive | GPR119 ag inactive
O=C(Nc1cc(Cl)ccc1O)C1CC(c2ccccc2O)=NO1 (centres undefined)	none
CC(C)Nc1ncnc2c1c(-c1ccccc1)cn2-c1ccc(Br)cc1	GPR151 ag 5.4 | GPR151 confirm inactive | GPR119 ag inactive
O=C(COc1ccccc1)Oc1ccc2nc(N3CCCC3)sc2c1	GPR151 ag 9.1 | GPR151 confirm inactive | GPR119 ag inactive
C[C@@H](Nc1nc(-c2cccc3cccnc23)cnc1N)c1ccccc1	none
COc1cccc(NC(=O)CSc2nc3ccc(OC)cc3cc2C#N)c1	GPR151 ag 5.1 | GPR151 confirm inactive | GPR119 ag inactive
O=S(=O)(CCN1CCc2nc(-c3cccnc3)nc(N3CCCC3)c2C1)c1ccccc1	GPR151 ag 8.4 | GPR151 confirm inactive | GPR119 ag inactive
CCOC(=O)c1sc(N/C(=C/C(=O)c2ccccc2)C(=O)O)cc1C	GPR151 ag 9.0 | GPR151 confirm inactive | GPR119 ag inactive
Cc1ccc(-c2nc(COC(=O)C3Cc4ccccc4CN3S(C)(=O)=O)cs2)cc1 (centres undefined)	none
Cc1c(NC(=O)CSc2ccc(C(C)(C)C)cc2)c(=O)n(-c2ccccc2)n1C	GPR151 ag 8.2 | GPR151 confirm inactive | GPR119 ag inactive
Nc1cccc(C(=O)OCC(=O)NC2CCCc3ccccc32)c1 (centres undefined)	GPR151 ag 5.2 | GPR151 confirm inactive | GPR119 ag inactive
CC(C)[C@H]1NC(=O)[C@@H]2C[C@H](NCc3ccc(CN4CCCCC4)s3)CN2C1=O	none
CC(Sc1nnc(N)s1)C(=O)NC1CCCc2ccccc21 (centres undefined)	none
C/C(=N\Nc1ccc(C(=O)O)cc1)c1cccc(Br)c1	none
CCOC(=O)N1CCN(C(=O)Cn2cc(NC(=O)Cc3ccccc3OC)cn2)CC1	GPR151 ag 9.1 | GPR151 confirm inactive | GPR119 ag inactive
COCCCNC(=O)c1ccc2c(c1)NC(=O)/C(=C\c1ccc(OC)cc1)S2	GPR151 ag 7.2 | GPR151 confirm inactive | GPR119 ag inactive
COC(CN1C(=O)C(=O)/C(=C(/O)c2ccccc2)C1c1cccnc1)OC (centres undefined)	GPR151 ag 5.9 | GPR151 confirm inactive | GPR119 ag inactive
